GLS inhibitor – qHTS for Inhibitors of Glutaminase (GLS) | Potency, µM (top dose mostly 45.5 µM), inactives show top-dose activity change, negative = inhibition, most hits filed as inhibitors | 0.21% of 410,000 active | AID 624170, 2012 | Glutaminase kidney isoform, mitochondrial (Homo sapiens), O94925 | GLS enzymatic activity, qHTS titration
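hKGA; 45 mM KH2PO4 pH 8.2 + 0.02% Tween-20; cpd via pin tool; 1 mM Gln soln; GluOx/HRP/Amplex Red; RT 30 min; fluor. t0 & final.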
VDR inh – Inhibitors of the vitamin D receptor (VDR): qHTS; VDR-SRC2-3 peptide fluorescence polarization, 2 h; Potency, µM, for the others: max response, negative = inhibition, hits mostly inhibitors; 0.93% of 400,000 active
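Signal is fluorescence polarization, reporting how far test compounds block the interaction of VDR with the SRC2-3 coregulator peptide after a 2 h room-temperature incubation.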
Sfp PPTase inh – qHTS Assay for Inhibitors of Bacillus subtilis Sfp phosphopantetheinyl transferase (PPTase); 4'-phosphopantetheinyl transferase ffp (Bacillus subtilis), Q9F4F7; Biochemical Sfp PPTase activity, qHTS; Potency, µM, inactives show largest response in the series, negative = inhibition, hits mostly inhibitors; 3.5% of 310,000 active; AID 1490, 2009;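 further: the enzyme is Sfp with the accession as filed and its product quenches rhodamine fluorescence; 0% = enzyme reaction without inhibitor and -100% = no enzyme wells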
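Sfp 15 nM + cpd, 15 min RT; start w/ rhodamine-CoA 5 uM, BHQ-2-YbbR 12.5 uM (final); 50 mM Hepes pH 7.6, 10 mM MgCl2, 0.01% NP-40, 0.01% BSA; read 525/598 nm at 0 and 30 min.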
TrxR1 substrate – qHTS Assay for Substrates of Mammalian Selenoprotein Thioredoxin Reductase 1 (TrxR1): qHTS; Thioredoxin reductase 1, cytoplasmic (Rattus norvegicus), O89049; purified TrxR1 substrate turnover, NADPH consumption readout; Potency, µM (series often up to 114 µM), for the others: at the highest dose activity change, negative = substrate turnover; 0.01% of 390,000 active; AID 588456, 2011; further: nearly all actives have a fitted effect of over 50% in size
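Rat TrxR1, dispensed at 90 nM, was prereduced with 400 uM NADPH (final) for 5 min at ~22 deg C, then incubated with compound 15 min before 400 uM selenite. A first-read NADPH fluorescence drop versus no-compound background flagged substrates.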
rTrxR1 inhibitor – qHTS Assay for Inhibitors of Mammalian Selenoprotein Thioredoxin Reductase 1 (TrxR1): qHTS; Potency, µM (highest dose often 114 µM), without a hit: at the highest dose activity change, negative = inhibition, usual class: inhibitors; Thioredoxin reductase 1, cytoplasmic (Rattus norvegicus), O89049; AID 588453, 2011; 1% of 390,000 active; recombinant rTrxR1, NADPH fluorescence consumption, selenite substrate; further: nearly all actives have a fitted effect of over 65% in size
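Rat TrxR1 (90 nM in the dispensed reagent) was pre-reduced with 400 uM NADPH for 5 min at room temperature, then incubated with compound for 15 min. After 400 uM selenite was added, NADPH fluorescence (Ex 340/Em 450 nm) was followed for 8 min.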
KAT2A inh – qHTS Assay for Inhibitors of GCN5L2; Histone acetyltransferase KAT2A (Homo sapiens), Q92830; GCN5L2 HAT assay, ThioGlo1 CoA-SH fluorescence; Potency, µM (top dose mostly 58.9 µM), without a hit: at the top dose activity change, negative = inhibition, usual class: inhibitors; 0.21% of 390,000 active; AID 504327, 2011
Target sequence (Q92830 whole entry, looked up): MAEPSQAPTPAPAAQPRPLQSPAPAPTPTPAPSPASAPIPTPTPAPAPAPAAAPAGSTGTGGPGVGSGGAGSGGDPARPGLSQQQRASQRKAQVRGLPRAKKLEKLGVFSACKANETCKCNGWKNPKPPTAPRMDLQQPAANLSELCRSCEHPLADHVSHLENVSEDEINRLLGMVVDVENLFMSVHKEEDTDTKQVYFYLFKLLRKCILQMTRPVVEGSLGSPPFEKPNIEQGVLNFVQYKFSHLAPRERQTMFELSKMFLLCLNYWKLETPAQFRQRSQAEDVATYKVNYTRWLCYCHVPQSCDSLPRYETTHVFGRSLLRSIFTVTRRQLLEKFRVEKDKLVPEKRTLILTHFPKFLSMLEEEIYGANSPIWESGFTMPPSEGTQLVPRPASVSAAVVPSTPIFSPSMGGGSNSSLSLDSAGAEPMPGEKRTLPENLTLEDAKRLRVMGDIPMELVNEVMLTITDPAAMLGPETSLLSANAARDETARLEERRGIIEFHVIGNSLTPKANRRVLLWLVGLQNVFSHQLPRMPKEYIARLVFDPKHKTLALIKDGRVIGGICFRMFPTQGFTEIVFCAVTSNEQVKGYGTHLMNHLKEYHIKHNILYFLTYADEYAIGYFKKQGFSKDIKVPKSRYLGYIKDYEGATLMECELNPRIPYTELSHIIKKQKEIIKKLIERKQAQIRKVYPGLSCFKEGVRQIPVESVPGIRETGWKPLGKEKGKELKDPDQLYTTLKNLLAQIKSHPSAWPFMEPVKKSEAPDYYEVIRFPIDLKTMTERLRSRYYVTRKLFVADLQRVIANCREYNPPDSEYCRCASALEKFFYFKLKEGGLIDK
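Fluorescence readout, Ex340nm/Em540nm: ThioGlo1 (50uM final) reacts with free CoA thiol released as 20nM GCN5L2 acetylates H3(1-25) peptide (75uM) using acetyl-CoA (70uM). Compound and enzyme sat 15 min beforehand; 20 min room-temperature reaction.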
Starred values were filed as active, the others as inactive; u = inconclusive; x = not tested or not shown; ! = repeats disagree; [ ] = another dose, or the depositor's remark. Rows were chosen to be rich in hits. Some 3.8% of all compounds tested hit in one or more screens of this group. The call rests on the fitted dose curve; in most records, active means well fitted curve in the direction sought with a large enough effect; inconclusive means small, poorly fitted or top-dose-only effect, or another doubt; inactive means no such curve, though single readings can be large; an effect the other way counts as inactive or inconclusive. Unless noted, on the % scale 0 is the no-effect control and ±100 the full control effect; potency means the concentration at half of the fitted maximal effect.

SMILES | GLS inhibitor | VDR inh | Sfp PPTase inh | TrxR1 substrate | rTrxR1 inhibitor | KAT2A inh
COc1ccnc(CSC(N)=Nc2ccccc2OC)c1 | 1% | u | 32µM* | -12% | -36% | 1%
C/C(=N\Nc1ccc(C(=O)c2c(C)cc3ccccn23)cc1[N+](=O)[O-])c1ccc(O)cc1 | 3% | -13% | 20µM* | 2% | 28% | -11%
O=C1C(Cl)=C(N2CCCCC2)C(=O)C(Cl)=C1c1cnc(N2CCCCC2)s1 | 7% | u | 18µM* | -3% | 1.8µM* | -21%
O=C(/C=C/c1ccco1)NCCc1ccc(F)cc1 | -29% | -3% | -13% | 4% | 45µM* | -9%
COc1ccc(C#Cc2c(-c3ccccc3)n(-c3ccccc3)c3ccc(CO)cc23)cc1 | 0% | -20% | x | 128% | 35µM* | 2%
CC(=O)C1=C(O)C(=O)N(CCC(=O)O)C1c1ccccc1[N+](=O)[O-] (stereo not drawn) | 0% | 6% | 11µM* | -5%[57.1 µM] | 1%[57.1 µM] | 1%
CCCc1cc(=O)[nH]c(SCC(=O)Nc2c(C)cccc2C)n1 | -1% | -19% | 10% | 20% | 43% | 0%
CCCCn1c(O)c(N=NC(=O)c2ccco2)c2ccccc21 | -24% | 50µM* | -5% | -9% | -7% | -5%
COC(=O)c1cccc(N2C(=O)C(Cl)=C(N3CCOCC3)C2=O)c1 | -1% | u | -25% | 2%[57.1 µM] | -18%[57.1 µM] | -3%
O=C(NCCCN1CCCC1)c1ccc2c(c1)N(Cc1ccccc1F)C(=O)c1ccccc1S2=O (stereo not drawn) | -13% | -3% | 0% | 8% | 32% | -1%
CC(NC(=O)c1cccnc1)C(c1cccs1)N1CCOCC1 (stereo not drawn) | 9% | -2% | -14% | -1% | -8% | 1%
CSc1nnc(-c2ccco2)c(-c2ccco2)n1 | u | -4% | 10µM* | -9% | 16µM* | u
COc1ccc(CN2C(=O)/C(=C/c3ccncc3)SC2=S)cc1 | 1% | 50µM* | u | -17% | -35% | -7%
COc1cc(NC(=S)N2CCCCC2C)cc(OC)c1OC (stereo not drawn) | 12% | 16% | 45µM* | -2% | -16% | 3%
O=C(CSc1nnc(-c2ccccc2)c2ccccc12)NCC1CCCO1 (stereo not drawn) | x | x | -29% | x | x | 1%
COc1ccccc1CNC(=O)c1ccc(CS(=O)(=O)c2c(Cl)cccc2Cl)o1 | -4% | -15% | x | 0% | 13% | -4%
COc1ncnc2c1NC1=C(S2)C(=NCCC(=O)O)CC(C)(C)C1 | -4% | -6% | 14µM* | u | -15% | -24%
Cc1cc(=O)oc2cc(NC(=O)C(C)Oc3cccc(Cl)c3)ccc12 (stereo not drawn) | -1% | -22% | x | 3% | -9% | 4%
COc1ccc(C(=O)NC(=S)Nc2ccc(S(N)(=O)=O)cc2)cc1 | -2% | 4% | u | 7%[11.4 µM] | 25%[11.4 µM] | -6%
COCc1cc(C)nc(Nc2ccccc2C)c1C#N | -3% | -9% | -9% | -2% | 5% | x
CCOc1ccc2oc(=O)cc(CN3CCN(C(=O)c4cccc(Cl)c4)CC3)c2c1 | u | 8% | x | 0% | -3% | 5%
O=C(O)c1ccc2cccnc2n1 | 9% | 9% | -59% | 10%[57.1 µM] | 12%[57.1 µM] | -3%
O=[N+]([O-])c1ccc(N2N=C(c3ccco3)CC2c2ccccc2)cc1 (stereo not drawn) | 2% | -21% | 50µM* | -15% | u | 2µM*
CC1(C)CC(NCc2ccccc2)=CC(=S)N1 | 24% | x | x | x | x | x
Cc1nc(N2CCN(S(=O)(=O)c3ccc(Br)cc3)CC2)c2c(C)c(C)sc2n1 | 5% | 17% | 4% | -5% | 7% | -8%
SMILES | GLS inhibitor | VDR inh | Sfp PPTase inh | TrxR1 substrate | rTrxR1 inhibitor | KAT2A inh
COc1ccccc1NC(CC(=O)c1ccccc1)C(=O)OCC(=O)c1ccc(C)c(C)c1 (stereo not drawn) | -3% | u | -8% | -8% | 45µM* | 37%
CC(/C=C/c1ccccc1F)=N\NC(=O)c1cccc(F)c1 | 3% | 0% | 19% | -5% | 25%[57.1 µM] | -3%
CCN=C(N/N=C/c1ccc([N+](=O)[O-])cc1)SC | 3% | -19% | 79µM* | -12% | -12% | u
Cc1nc(NS(=O)(=O)c2ccccc2)sc1C(=O)NN | 0% | 9% | -17% | -11%[57.1 µM] | 25%[57.1 µM] | 0%
C[C@@H]1CN([C@H](C)CO)C(=O)c2cc(NC(=O)c3ccncc3)ccc2O[C@@H]1CN(C)C(=O)Nc1ccccc1 | -20% | 2% | x | 1% | 71µM* | -8%
CCC1C(=O)N(c2nc(C)cc(C)n2)N=C1C (stereo not drawn) | 8% | 8% | 56µM* | 11% | 11% | -5%[0.501 µM]
NNc1nc2cc3c(cc2s1)OCCO3 | -8% | 6% | 40µM* | 0% | 26% | -4%

Screening data deposited in PubChem BioAssay by National Center for Advancing Translational Sciences (NCATS).
